Source: PubChem BioAssay
Giardia kill: kills Giardia lamblia. activity change, % at 7.66 µM, hits read low. 340,000 tested, 0.15% active. Giardia lamblia trophozoite viability; in the data active means activity change below about -80%; inconclusive means between about -30% and that limit;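 further: parasites exposed to compound for two days anaerobically before the ATP read; on the % scale 0 is the no-effect control and ±100 the full control effect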
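Each well holds 100 Giardia trophozoites and compound. After two days (48 hrs) at 37 deg C in anaerobic conditions, ATP is quantified by luminescence.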
MCF10A rerep: DNA re-replication induction in MCF 10a cells; MCF 10A DNA re-replication, Hoechst nuclear intensity, 48 h; Potency, µM (highest dose often 46.1 µM), for inactives: at the highest dose activity, positive = re-replication, most hits filed as activators; 350,000 tested, 2.9% active; AID 624296; further: potency means the concentration at half of the fitted maximal effect; % of control where 0% means no effect; nearly all actives have a fitted effect of over 50% in size
SW480 rereplic: DNA re-replication induction in SW480 cells; SW480 DNA re-replication, Hoechst DNA content imaging, 48 h; 340,000 tested, 1.8% active; Potency, µM (series often up to 46.1 µM), without a hit: top-dose re-replication activation, hits mostly activators; further: potency means the concentration at half of the fitted maximal effect; % of control where 0% means no effect; nearly all actives have a fitted effect of over 55% in size
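Per well, 250 cells were exposed to pinned compound for 48 hr. Nuclear DNA was visualised with Hoechst (40 min, 37 C) and total object intensity recorded by fluorescence scanning.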
BCR signal inh: chronic active BCR signaling inhibition. ABC-DLBCL IkBa-CBG/CBR reporter, luminescence ratio, 4 h. Potency, µM (series often up to 46.1 µM), inactives show at the highest dose activity change, negative = inhibition, most hits filed as inhibitors. 340,000 tested, 0.05% active. AID 493014; active means well fitted inhibition curve with a large enough effect in the signal ratio, with a control signal flat, not every such curve was filed as active; inconclusive means small, poorly fitted or top-dose-only effect, or effect the other way, or a change in a side signal; the % refers to the signal ratio;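 further: potency means the concentration at half of the fitted maximal effect; plate controls were basal doxycycline-induced cells for no effect and cells given 10 µM MG132 for full effect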
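TMD8 human ABC-DLBCL cells with doxycycline-inducible IκBα–green luciferase fusion and unfused red luciferase, in 0.5% FBS medium; compounds up to 46 uM, 4 h at 37C. Green/red luminescence ratio, filter-overlap corrected, fitted to concentration-response curves.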
RORgamma inh: ROR gamma (mouse) transcription inhibition; Potency, µM (top dose mostly 53.6 µM), for inactives: top-dose activity change, negative = inhibition, most hits filed as inhibitors; 310,000 tested, 5.4% active; AID 2551; P51450; Drosophila S2 Gal4-RORgamma UAS-luciferase reporter, 20 h; further: potency means the concentration at half of the fitted maximal effect; on the % scale 0 is the no-effect control and ±100 the full control effect; nearly all actives have a fitted effect of over 60% in size
Target sequence (P51450 whole entry, looked up, the tested form may be a part): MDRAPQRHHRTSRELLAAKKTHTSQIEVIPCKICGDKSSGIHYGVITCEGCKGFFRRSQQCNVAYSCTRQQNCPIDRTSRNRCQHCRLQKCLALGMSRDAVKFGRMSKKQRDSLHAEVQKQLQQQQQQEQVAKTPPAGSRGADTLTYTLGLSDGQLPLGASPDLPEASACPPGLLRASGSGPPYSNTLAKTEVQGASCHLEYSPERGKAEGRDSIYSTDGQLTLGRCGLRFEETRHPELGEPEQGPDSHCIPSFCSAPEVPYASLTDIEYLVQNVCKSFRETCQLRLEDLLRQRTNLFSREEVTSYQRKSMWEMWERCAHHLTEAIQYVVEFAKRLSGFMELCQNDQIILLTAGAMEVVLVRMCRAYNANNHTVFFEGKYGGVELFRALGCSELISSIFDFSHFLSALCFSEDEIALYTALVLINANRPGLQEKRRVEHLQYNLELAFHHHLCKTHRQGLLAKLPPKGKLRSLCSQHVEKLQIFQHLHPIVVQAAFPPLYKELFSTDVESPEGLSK
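Luciferase reporter read in Schneider cells carrying Gal4-RORγ (mouse) and UAS-Photinus luciferase; cells given compound 1 h before 700 uM copper sulfate induction, then incubated 20 h at ambient temperature.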
VP16 counter: counter-screen for ROR gamma inhibitors: Gal4-VP16 reporter; Drosophila S2 Gal4-VP16 UAS-luciferase, luminescence, 20 h; Potency, µM (top dose mostly 53.6 µM), without a hit: top-dose activity, negative = inhibition, hits mostly inhibitors; 310,000 tested, 3.5% active;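 further: Gal4-VP16 expression switched on by copper sulfate through the metallothionein promoter; potency means the concentration at half of the fitted maximal effect; on the % scale 0 is the no-effect control and ±100 the full control effect; nearly all actives have a fitted effect of over 50% in size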
* = called active by the depositor; ? = inconclusive; . = no result given. An excerpt weighted towards active compounds, which were near 8.3% of everything screened. Unless noted, the call rests on the fitted dose curve; in most records, active means well fitted curve in the direction sought with a large enough effect; inconclusive means small, poorly fitted or top-dose-only effect, or another doubt; inactive means no such curve, though single readings can be large; an effect the other way counts as inactive or inconclusive.

SMILES | Giardia kill | MCF10A rerep | SW480 rereplic | BCR signal inh | RORgamma inh | VP16 counter
C=C(C)[C@@H]1CC=C(CN2CCN(Cc3ccccc3)CC2)CC1 | 3 | ? | -4% | 0% | -1% | 2%
CCCCn1c(N)c(N(CC(C)C)C(=O)c2cc(Br)c(Br)s2)c(=O)[nH]c1=O | 3 | ? | 7% | . | . | .
C=CCn1c(O)c(C(C)=Nc2ccc(N(C)C)cc2)c(=O)[nH]c1=O | -3 | ? | ? | 4% | 8% | -2%
CC(=O)c1ccc(NC(=O)COc2ccc3c(c2)OCO3)cc1 | -6 | 1% | 1% | ? | 4% | -17%
CCCCC/C=C\C/C=C\C/C=C\CCCCC(=O)NCCO | . | . | . | . | -20% | -7%
N#CSCSC#N | . | . | . | . | 1.1µM* | 0.45µM*
C=C1C(O)(c2ccccc2)C2CC[N+]1(C)CC2 (stereo not given) | 41 | ? | 1.2µM* | 8% | 11% | 4%
Cc1cccn2c(=O)c3cc(C(=O)N4CCC5(CC4)OCCO5)n(C)c3nc12 | 1 | 2.6µM* | 7.3µM* | -1% | -27% | -12%
CC(Cc1ccc(C(C)(C)C)cc1)CN1CC(C)OC(C)C1 (stereo not given) | . | . | . | . | -7% | -17%
CCC(=Nc1ccc2c(c1)CCC2)c1c(O)n(C2CCCCC2)c(=O)[nH]c1=O | 14 | 1% | -3% | 4% | ? | 17%
